From PubChem BioAssay (NCATS)
Results filed as inconclusive are left out. The source made the active and inactive calls. Calls follow the shape of the dose curve; as a rule, active = well fitted curve in the direction sought with a large enough effect; inconclusive = small, poorly fitted or top-dose-only effect, or another doubt; inactive = no such curve, though single readings can be large; an effect the other way counts as inactive or inconclusive.

Experiments:
[1] = test system: MCC-13; assay: qHTS assay to identify novel small-molecules to repurpose for Merkel cell carcinoma treatment (AID 1296009); details: MCC and control cell lines, CellTiter-Glo viability, 72 h; series mostly up to 46 µM; also: nearly all actives have a fitted effect of over 60% in size
Method in brief: (§1)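 Cells exposed to NPC (8-point) and MIPE (11-point) compound dilutions for 72 hr at 37 degree celsius; viability read by CellTiter-Glo luminescence, normalized to no-cell and DMSO in-plate controls.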

[2] = test system: MKL-1; assay: as above; details: MCC and control cell lines, CellTiter-Glo viability, 72 h; series mostly up to 46 µM
Method in brief: as §1

[3] = test system: MKL-2; assay: as above; details: MCC and control cell lines, CellTiter-Glo viability, 72 h; series mostly up to 46 µM
Method in brief: as §1

[4] = test system: UISO; assay: as above; details: MCC and control cell lines, CellTiter-Glo viability, 72 h; series mostly up to 46 µM
Method in brief: as §1

[5] = test system: WaGa; assay: as above; details: MCC and control cell lines, CellTiter-Glo viability, 72 h; series mostly up to 46 µM
Method in brief: as §1

[6] = test system: C33A; assay: Primary qHTS to identify gynecologic anti-cancer compounds using libraries of approved drugs and bioactive compounds (AID 1345084); details: Gynecologic cancer cell panel viability, ATPlite luminescence, 48 h; series mostly up to 57.5 µM; also: nearly all actives have a fitted effect of over 55% in size
Method in brief: (§2)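 Luminescence from the ATPlite ATP-monitoring reagent indicates viable cell number; lower signal means cytotoxicity. Cells received compound 16 h after seeding and were exposed for 48 h across five concentrations.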

[7] = test system: CAOV3; assay: as above; details: Gynecologic cancer cell panel viability, ATPlite luminescence, 48 h; series mostly up to 57.5 µM
Method in brief: as §2

[8] = test system: CASKI; assay: as above; details: Gynecologic cancer cell panel viability, ATPlite luminescence, 48 h; series mostly up to 57.5 µM
Method in brief: as §2

[9] = test system: Es-2; assay: as above; details: Gynecologic cancer cell panel viability, ATPlite luminescence, 48 h; series mostly up to 57.5 µM
Method in brief: as §2

[10] = test system: HeLa; assay: as above; details: Gynecologic cancer cell panel viability, ATPlite luminescence, 48 h; series mostly up to 57.5 µM
Method in brief: as §2

[11] = test system: Hek293T; assay: as above; details: Gynecologic cancer cell panel viability, ATPlite luminescence, 48 h, control line for the selectivity index; series mostly up to 57.5 µM
Method in brief: as §2

[12] = test system: JEG-3; assay: as above; details: Gynecologic cancer cell panel viability, ATPlite luminescence, 48 h; series mostly up to 57.5 µM
Method in brief: as §2

[13] = test system: OV90; assay: as above; details: Gynecologic cancer cell panel viability, ATPlite luminescence, 48 h; series mostly up to 57.5 µM
Method in brief: as §2

[14] = test system: PA-1; assay: as above; details: Gynecologic cancer cell panel viability, ATPlite luminescence, 48 h; series mostly up to 57.5 µM
Method in brief: as §2

[15] = test system: SKOV3; assay: as above; details: Gynecologic cancer cell panel viability, ATPlite luminescence, 48 h; series mostly up to 57.5 µM
Method in brief: as §2

[16] = test system: Tov-21-G; assay: as above; details: Gynecologic cancer cell panel viability, ATPlite luminescence, 48 h; series mostly up to 57.5 µM
Method in brief: as §2

[17] = test system: MCC-26; assay: qHTS assay to identify novel small-molecules to repurpose for Merkel cell carcinoma treatment (AID 1296009); details: MCC and control cell lines, CellTiter-Glo viability, 72 h; series mostly up to 46 µM; also: nearly all actives have a fitted effect of over 60% in size
Method in brief: as §1

[18] = test system: NIH3T3; assay: as above; details: MCC and control cell lines, CellTiter-Glo viability, 72 h; at 44.8 µM (top of the series) unless noted
Method in brief: as §1

Measured: Potency
Potency is read from the fitted curve at half-maximal effect.

CCc1cc(S(=O)(=O)O)c2cc(C(C)C)cccc1-2
not listed: [17] | [18]
inactive: all other assays above

O=C(OCC(O)CO)c1ccccc1Nc1ccnc2c(C(F)(F)F)cccc12 (stereo not drawn)
not listed: [2] | [3] | [15] | [18]
inactive: all other assays above

CCCCCCCCCCCC[N+](C)(C)Cc1ccccc1
active: [17] 23.7 µM | [2] 1.06 µM | [3] 0.0944 µM | [4] 1.19 µM | [5] 1.88 µM | [6] 2.51 µM | [7] 5.62 µM | [8] 2.24 µM | [9] 7.94 µM | [10] 10 µM | [11] 15.8 µM | [13] 14.1 µM | [14] 8.91 µM | [15] 3.16 µM | [16] 7.94 µM

Nc1ccc2cc3ccc(N)cc3nc2c1
active: [1] 13.3 µM | [2] 4.22 µM | [4] 8.41 µM | [5] 2.66 µM | [6] 28.2 µM | [7] 8.91 µM | [8] 11.2 µM | [9] 8.91 µM | [10] 17.8 µM | [11] 6.31 µM | [13] 28.2 µM | [14] 7.94 µM

CCOC(=O)C(=O)CCCCCCl
not listed: [17]
inactive: all other assays above

CCCCCOc1ccccc1/C(=C\SC)n1ccnc1
active: [4] 18.8 µM
not listed: [2] | [3] | [5] | [10] | [14] | [15] | [18]
inactive: all other assays above

CC(C(O)c1ccccc1)N(C)CCOC(c1ccccc1)c1ccccc1 (stereo not drawn)
active: [15] 20 µM
inactive: [1] | [17] | [9] | [10] | [14] | [16]

CC(C)=CCNc1ncnc2c1ncn2[C@@H]1O[C@H](CO)[C@@H](O)[C@H]1O
active: [1] 8.41 µM | [2] 1.68 µM | [3] 0.944 µM | [4] 1.88 µM | [5] 2.99 µM | [6] 12.6 µM | [7] 7.94 µM | [8] 12.6 µM | [9] 25.1 µM | [10] 14.1 µM | [13] 17.8 µM | [14] 7.94 µM | [15] 11.2 µM | [16] 10 µM

CO/N=C(/C(=O)N[C@@H]1C(=O)N2C(C(=O)[O-])=C(C[n+]3ccn4ncccc43)CS[C@H]12)c1nsc(N)n1
not listed: [1] | [2] | [3] | [4] | [5] | [17] | [18]
inactive: all other assays above

O=C1NCCN1CCN1CCC(c2cn(-c3ccc(F)cc3)c3ccc(Cl)cc23)CC1
active: [17] 21.1 µM | [2] 8.41 µM | [3] 2.99 µM | [5] 10.6 µM | [6] 20 µM | [8] 35.5 µM | [11] 31.6 µM | [15] 28.2 µM

Nc1ccc2c(c1)CN1C(=O)c3ccccc3C1=N2
active: [8] 6.31 µM | [9] 10 µM | [12] 11.2 µM | [15] 7.94 µM | [16] 10 µM
inactive: [17] | [3] | [4]

Nc1ccc(O)cc1
inactive: [6] | [7] | [8] | [9] | [11] | [12] | [13] | [14] | [15] | [16]

NC(=O)C1(N2CCCCC2)CCN(CCCN2c3ccccc3CCc3ccc(Cl)cc32)CC1
active: [6] 25.1 µM | [13] 22.4 µM

CC[N+]1(CC)CCC(=C(c2ccccc2)c2ccccc2)C1C (stereo not drawn)
inactive: [6] | [7] | [8] | [9] | [10] | [11] | [13] | [16]

Brc1ccc([C@H]2CN3CCSC3=N2)cc1
not listed: [1] | [2] | [3] | [4] | [5] | [17]
inactive: all other assays above

O=C(c1ccccc1)c1ccccc1
not listed: [1] | [2] | [3] | [4] | [5] | [17] | [18]
inactive: all other assays above

O=[N+]([O-])c1ccc(-c2nc(-c3ccc(F)cc3)c(-c3ccncc3)[nH]2)cc1
inactive: [6] | [8] | [9] | [10] | [11] | [12] | [13] | [14] | [16]

Cc1nc(N)nc(N)c1-c1ccc(Cl)c(Cl)c1
active: [6] 0.447 µM | [8] 1.41 µM | [9] 1 µM | [10] 11.2 µM | [11] 1.58 µM | [12] 11.2 µM | [13] 0.891 µM | [14] 3.16 µM | [16] 0.794 µM
inactive: [17] | [3] | [7] | [15]
